In the library only some 3.5% were active in any assay of this set; here they are far more common.
TEAD-YAP inh: TEAD-YAP interaction inhibition; HEK-TIYL cells, TEAD-Gal4/YAP UAS-luciferase luminescence; inhibition, % at 9.12 µM; 640,000 compounds, 1.4% hits; in the data active = inhibition above about 32%
MITF inh: human MITF inhibition, primary screen. O75030. AlphaScreen MITF homodimerization, bead proximity signal. inhibition, % at 2.6 µM. 650,000 compounds, 0.91% hits; in the data active = inhibition above about 50%
GPR151 ag: activators of human GPR151 | 650,000 compounds, 1% hits | activation, % at 11.2 µM | PathHunter beta-arrestin GPR151 cells, luminescence; in the data active = activation above about 4.9%
Target sequence (Q8TDV0 whole entry, looked up): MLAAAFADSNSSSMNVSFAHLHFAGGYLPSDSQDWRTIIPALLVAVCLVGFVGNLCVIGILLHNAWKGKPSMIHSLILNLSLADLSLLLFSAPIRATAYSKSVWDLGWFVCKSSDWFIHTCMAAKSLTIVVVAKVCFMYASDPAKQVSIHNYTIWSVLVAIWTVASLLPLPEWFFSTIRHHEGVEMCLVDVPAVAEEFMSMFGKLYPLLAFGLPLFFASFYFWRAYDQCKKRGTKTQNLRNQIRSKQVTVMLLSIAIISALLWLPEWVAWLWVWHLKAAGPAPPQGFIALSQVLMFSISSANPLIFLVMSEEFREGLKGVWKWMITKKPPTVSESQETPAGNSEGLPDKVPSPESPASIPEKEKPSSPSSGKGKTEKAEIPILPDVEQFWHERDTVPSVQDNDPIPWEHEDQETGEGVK
FBW7 act: activators of human E3 ligase FBW7; AID 1259310; Q969H0; AlphaScreen FBW7–phospho-cyclin E peptide binding, activator screen; 650,000 compounds, 0.13% hits; normalized activity (activation), % at 26.1 µM; in the data active = normalized activity above about 1.9%;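 note: purified mutant Fbw7 with reduced substrate affinity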
MITF inh conf: human MITF inhibition, confirmation | shares compounds with MITF inh | AlphaScreen MITF homodimerization, biotin/His-MITF beads | inhibition, % at 2.6 µM | 4,700 compounds, 16% hits;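 active = inhibition above a cutoff derived from the DMSO control wells, cut at about 28% in these data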;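 note: inhibitors lower the bead chemiluminescence by keeping MITF from dimerizing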
AlphaScreen DR: optically interferes with AlphaScreen signal in dose response. AID 1259373. 480 compounds, 6% hits. IC50, µM. AlphaScreen optical interference counterscreen, cell-free. shares compounds with MITF inh; call rule not given here
AS interf ctr: counter-screen: compounds optically interfering with AlphaScreen; shares compounds with MITF inh; LysRS AlphaScreen counterscreen, signal interference, triplicate; inhibition, % at 2.6 µM; 4,700 compounds, 7.6% hits; AID 1259376;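 active = inhibition above a cutoff derived from the DMSO control wells, cut at about 30% in these data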
Large screens that a line does not name were inactive (follow-up assays come after a bar, where shown).

Cc1cccc(-n2nc([N+](=O)[O-])c(=Nc3cccc(Cl)c3)n2O)c1	MITF inh 56 | MITF inh conf inactive | AS interf ctr inactive
CCN1CCN(CCCOc2cc(C)c(Cl)cc2C)CC1	MITF inh 64 | MITF inh conf inactive | AS interf ctr inactive
CCOc1ccc(N(CC(=O)Nc2ccc3c(c2)OCO3)S(=O)(=O)c2ccc(SC)cc2)cc1	none
COCCNC(=O)CCCCn1c(=S)[nH]c2c([nH]c3ccc(OC)cc32)c1=O	MITF inh 51.5 | MITF inh conf inactive | AS interf ctr 40.9
OCCN1CCN(Cc2ccc(O)cc2)CC1	MITF inh 86 | MITF inh conf inactive | AS interf ctr inactive
Cc1ccccc1C(=O)NCc1ccc2c(c1)cc(C)n2C	none
Cc1cccc(NC(=O)COc2ccc(S(=O)(=O)NC3CCCCC3)cc2)c1	none
CCCCN1C(=O)c2cccc3c(NC(=O)CSc4ccc(OC)cc4)ccc1c23	none
CCN1CCN(CCCOc2ccc(Cl)c(Cl)c2)CC1	none
CCCc1ccc(OCC(=O)c2ccc(O)cc2O)cc1	TEAD-YAP inh 85
Cc1ccc(CN2CCc3nnc(C(C)NC(=O)COc4ccccc4)n3CC2)o1 (stereo not given)	none
Cc1cc(C)c(NC(=O)CSc2ccc(C(=O)O)cn2)c(C)c1	none
COc1ccc(CCNCC(=O)N2c3ccccc3C(C)CC2(C)C)cc1 (stereo not given)	none
O=C(c1ccc2nc(-c3ccco3)c(-c3ccco3)nc2c1)N1CCSCC1	MITF inh 87.2 | MITF inh conf 72.3 | AlphaScreen DR inactive | AS interf ctr inactive
CC1CCCN(C(=O)C2CCN(Cc3ccccc3F)CC2)C1 (stereo not given)	MITF inh 67 | MITF inh conf inactive | AS interf ctr inactive
CCc1ccc(N2C(=O)NC(=O)/C(=C\c3ccc(I)o3)C2=O)cc1	none
Cc1cccc(C)c1NC(=O)CNCCN1CCOCC1	MITF inh 92 | MITF inh conf inactive | AS interf ctr inactive
CSc1nnc(CN2CCSCC2)n1C	MITF inh 64.1 | MITF inh conf inactive | AS interf ctr inactive
Cc1ccc2c(c1)C=C[C@H]1N2[C@H](C(=O)c2ccccc2)[C@@H](c2ccc(Br)cc2)C1(C#N)C#N	none
COc1ccc(C2CC(c3cccs3)=NN2C(=O)CSc2nnc(CNC(=O)c3ccccc3OC)n2-c2cccc(C)c2)cc1 (stereo not given)	none
Cc1cc(C(C)(C)C)ccc1OCCN(C)C	MITF inh 84 | MITF inh conf inactive | AS interf ctr inactive
CC(C)(C)n1nnnc1C(c1ccc2ncccc2c1)N1CCOCC1 (stereo not given)	MITF inh 54 | MITF inh conf inactive | AS interf ctr inactive
COc1cc(OC)cc(C(=O)N2CCN(Cc3ccc4ccccc4c3)CC2)c1	none
CCn1ccnc1N1CCN(C(=O)c2cccc(Cl)c2)CC1	none
Cc1ccc(-n2c(SCc3cc(=O)n4cc(Cl)ccc4n3)nc3ccsc3c2=O)cc1C	none
O=[N+]([O-])c1ccccc1OCCOCCOc1cccc2cccnc12	MITF inh 68.5 | MITF inh conf inactive | AS interf ctr inactive
O=C(CNCc1ccc2c(c1)OCO2)Nc1ccccc1F	MITF inh 64.4 | MITF inh conf inactive | AS interf ctr inactive
COc1cc2c(cc1CN1CCN(C(=O)c3cc(OC)c(OC)c(OC)c3)CC1)OCO2	MITF inh 53 | MITF inh conf inactive | AS interf ctr inactive
COCCn1c(=S)[nH]c2cc(C(=O)NCc3ccc(C)cc3)ccc2c1=O	MITF inh 62.0 | MITF inh conf inactive | AS interf ctr inactive
COc1ccc(C(=O)N(Cc2cccnc2)Cc2cc3cc(C)ccc3n3nnnc23)cc1	none
CN(C)S(=O)(=O)c1cccc(-c2cn3cc(Cl)ccc3n2)c1	none
CCN(C(=O)Cn1ncc2c1-c1cc(C)ccc1OC2)c1cc(OC)ccc1OC	MITF inh 70.5 | MITF inh conf inactive | AS interf ctr inactive
NC(=O)/C(=C\c1cccc([N+](=O)[O-])c1)NC(=O)c1ccc(Br)cc1	MITF inh 52.5 | MITF inh conf 32.3 | AlphaScreen DR inactive | AS interf ctr inactive
COc1ccc(OC)c(NC(=O)CNC(=O)c2nn(-c3ccc(OC)c(OC)c3)c(=O)c3ccccc23)c1	TEAD-YAP inh 39
O=C(CNCCCN1CCOCC1)Nc1ccc(N2CCCC2)cc1	MITF inh 54 | MITF inh conf inactive | AS interf ctr inactive
CCOC(=O)c1ccc(-n2c(=S)sc3c2nc(SCC(=O)O)n2c4ccccc4nc32)cc1	none
Cc1cc(F)c(F)c(C(=O)N2CCN(c3ccc(C(=O)c4ccccc4)cc3F)CC2)c1Cl	none
CCc1cccc(C)c1NC(=O)CSc1nnc(-c2ccncc2)n1CC	none
COc1ccc(CC2(CCC(=O)N3CCCC3c3ccc(F)cc3)CCC(=O)N2)cc1 (stereo not given)	none
CCCCNCCOCCOc1cc(C)ccc1Cl	MITF inh 54.3 | MITF inh conf inactive | AS interf ctr inactive
NC(=O)c1cncc(-c2cccs2)c1	MITF inh 69.6 | MITF inh conf 65.2 | AlphaScreen DR inactive | AS interf ctr inactive
O=C1C(Cl)=C(Nc2cccc(O)c2)C(=O)N1c1ccccc1Cl	none
COc1ccc(F)cc1S(=O)(=O)Nc1ccc2nc(C)n(-c3ccc(Cl)cc3)c(=O)c2c1	none
O=C(Nc1ccc(O)cc1)c1cc(S(=O)(=O)N2CCCC2)ccc1Cl	MITF inh 70 | MITF inh conf inactive | AS interf ctr inactive
Cc1cc(C(C)(C)C)ccc1OCCOCCN1CCOCC1	MITF inh 73.0 | MITF inh conf inactive | AS interf ctr inactive
CC1=CCC(C2Nc3ccccc3-c3nnc(SCc4ccc(C)cc4)nc3O2)CC1 (stereo not given)	none
CCCOC(=O)c1c(NC(=O)c2cc(-c3ccc(C(C)C)cc3)nc3ccccc23)sc2c1CCC(C)C2 (stereo not given)	none
COc1ccc(/C=C2\C(=O)NC(=O)N(c3cccc(Br)c3)C2=O)cc1OC	none
O=C(CCl)NCCc1c[nH]c2ccccc12	none
Cc1cccc(N2CN=c3s/c(=C4\C(=O)N(C)c5ccccc54)c(=O)n3C2)c1	none
c1ccc(Oc2cccc(CN3CCN(Cc4ccccn4)CC3)c2)cc1	MITF inh 75.4 | MITF inh conf inactive | AS interf ctr inactive
COc1ccc(-n2cccc2/C=C2\NC(=O)N(CC(=O)Nc3ccccc3)C2=O)cc1	none
CN(C)c1cccc(NP2(=O)C=C(c3ccccc3)OC(c3ccccc3)=C2)c1	none
Cn1c(-c2ccc(F)cc2)cnc1NCc1cccc(F)c1	MITF inh 52.7 | MITF inh conf inactive | AS interf ctr inactive
C/C=C/c1ccc(OCCOCCN2CCCC(C)C2)c(OC)c1 (stereo not given)	MITF inh 53 | MITF inh conf inactive | AS interf ctr inactive
COc1cccc(CN2CCN(Cc3cccnc3)CC2)c1OC	MITF inh 76 | MITF inh conf inactive | AS interf ctr inactive
COC(=O)c1ccccc1OCCCOc1cccc2cccnc12	MITF inh 67.9 | MITF inh conf inactive | AS interf ctr inactive
COc1cc(CN2CCC(C(=O)N3CCCC(C)C3)CC2)cc(Br)c1O (stereo not given)	MITF inh 52 | MITF inh conf inactive | AS interf ctr inactive
